The campaign covered roughly 2,300 compounds. About 330 (14%) showed activity.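 The calls were made as follows: active = median modified Z-score above 1.96; inactive = 1.96 or below.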 The list is a sample of the results.
Test system: HepG2 Srxn1-GFP reporter cells (+30 nM CDDO-Me)
Assay: Srxn1-GFP intensity median modified Z-score relative to plate median; higher = stronger NRF2 / oxidative stress reporter activation, active = hit call of the paper
Conditions: 10 µM; exposure time: 24h
Method in brief: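 Values give the median, over replicates, of the modified Z-score of GFP intensity on each plate. HepG2 Srxn1-GFP BAC reporter cells were co-treated for 24 h with an NRF2 activator at 30 nM and compound at 10 μM (≤0.1% DMSO) in three replicate plates, then analysed per cell for cytoplasmic GFP on confocal images with at least 100 cells. Scaling used 1.4826 × median absolute deviation.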

| Structure (SMILES) | Srxn1-GFP intensity median modified Z-score |
| --- | --- |
| CCC(C)(C)O [euspeclibcmpd964] | -0.585 (inactive) |
| C#CC(C)(O)CC (stereo not drawn) [euspeclibcmpd1276] | 1.99 (active) |
| CC1C(=O)O[C@@H]2CCN3CC=C(COC(=O)[C@](C)(O)[C@]1(C)O)[C@H]23 (stereo partly drawn) [euspeclibcmpd1632] | -0.339 (inactive) |
| N=c1[nH]c(=N)[nH]c(=NC2CC2)[nH]1 [euspeclibcmpd1229] | -0.282 (inactive) |
| CNC(=O)Oc1ccccc1OC(C)C [euspeclibcmpd1026] | -0.0719 (inactive) |
| c1ccc2c(c1)oc1ccccc12 | 0.352 (inactive) |
| c1ccc2c(c1)sc1ccccc12 [euspeclibcmpd88] | 3.54 (active) |
| C#CC1(O)CCC2C3CC=C4CC(=O)CCC4(C)C3CCC21C (stereo not drawn) [euspeclibcmpd545] | -0.576 (inactive) |
| CN1C2C[C@H](OC(=O)C(CO)c3ccccc3)C[C@@H]1[C@@H](O)C2 (stereo partly drawn) [euspeclibcmpd1244] | -0.443 (inactive) |
| CC(C)CC(N(C)C)C1(c2ccc(Cl)cc2)CCC1 (stereo not drawn) [euspeclibcmpd2026] | -0.299 (inactive) |
| O=c1cccc2n1C[C@H]1CNCC2C1 [euspeclibcmpd1159] | 0.6 (inactive) |
| C[N+]1(C)C2CC(OC(=O)C(CO)c3ccccc3)CC1C1OC12 (stereo not drawn) [euspeclibcmpd193] | -0.176 (inactive) |
| O=C(O)C1CCN1 (stereo not drawn) | 1.24 (inactive) |
| C[N+](C)(C)CCCCCCCCCC[N+](C)(C)C [euspeclibcmpd902] | 4.92 (active) |
| NCC1(CC(=O)O)CCCCC1 [euspeclibcmpd872] | -0.0794 (inactive) |
| CN(C(=O)Oc1cccc2cccnc12)c1ccccc1 | 5.69 (active) |
| COc1cc(OC)c2c(c1)O[C@H](c1ccc(OC)c(OC)c1)[C@@H](O)C2 [euspeclibcmpd1381] | -0.52 (inactive) |
| COc1cc2c(cc1-c1cc3cc4ccoc4cc3oc1=O)OCO2 [euspeclibcmpd1721] | 0.147 (inactive) |
| C[C@]12CCC3C(CC[C@H]4CC(=O)CC[C@]34C)C1CCC2=O (stereo partly drawn) [euspeclibcmpd1450] | -0.253 (inactive) |
| N#CC(O[C@@H]1O[C@H](CO[C@@H]2O[C@H](CO)[C@@H](O)[C@H](O)[C@H]2O)[C@@H](O)[C@H](O)[C@H]1O)c1ccccc1 (stereo partly drawn) [euspeclibcmpd1342] | -0.305 (inactive) |
| O=C(N/N=C/c1ccc([N+](=O)[O-])o1)c1cc([N+](=O)[O-])cc([N+](=O)[O-])c1O [euspeclibcmpd462] | 3.58 (active) |
| Cc1nccc2c1[nH]c1ccccc12 [euspeclibcmpd1462] | -0.275 (inactive) |
| COc1ccc2c(c1)[nH]c1c(C)nccc12 [euspeclibcmpd1501] | 1.98 (active) |
